Compounds without any hit were thinned out: in the full panel of roughly 83,000, 20% have a hit.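 Interpretation: 100, growth as untreated; towards 0, rising growth inhibition; 0, no net growth; 0 to -100, cell death. Compounds scoring below 10 were considered active.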 A number with no mark means an inactive call. Calls of active or inactive are those of the source.
How the values were obtained:
Assay in all cases: NCI-60 one-dose screen, 48 h (100 = growth as untreated, 0 = no growth, -100 = all killed)
Settings in all cases: 10 µM
NCI-H23 lung = test system: NCI-H23 lung
NCI-H226 lung = test system: NCI-H226 lung
NCI-H322M lung = test system: NCI-H322M lung
HOP-62 NSCLC = test system: HOP-62 NSCLC
NCI-H460 lung = test system: NCI-H460 lung
NCI-H522 lung = test system: NCI-H522 lung
A549/ATCC NSCLC = test system: A549/ATCC NSCLC
786-0 renal = test system: 786-0 renal
COLO 205 colon = test system: COLO 205 colon
DU-145 prostate = test system: DU-145 prostate
K-562 leukemia = test system: K-562 leukemia
MALME-3M melanoma = test system: MALME-3M melanoma
MDA-MB-231 breast = test system: MDA-MB-231 breast
RXF 393 renal = test system: RXF 393 renal
SF-268 CNS = test system: SF-268 CNS
SF-295 CNS = test system: SF-295 CNS
SF-539 CNS = test system: SF-539 CNS
M14 melanoma = test system: M14 melanoma
HCT-15 colon = test system: HCT-15 colon
UACC-257 melanoma = test system: UACC-257 melanoma

SMILES | growth (NCI-H23 lung) | growth (NCI-H226 lung) | growth (NCI-H322M lung) | growth (HOP-62 NSCLC) | growth (NCI-H460 lung) | growth (NCI-H522 lung) | growth (A549/ATCC NSCLC) | growth (786-0 renal) | growth (COLO 205 colon) | growth (DU-145 prostate) | growth (K-562 leukemia) | growth (MALME-3M melanoma) | growth (MDA-MB-231 breast) | growth (RXF 393 renal) | growth (SF-268 CNS) | growth (SF-295 CNS) | growth (SF-539 CNS) | growth (M14 melanoma) | growth (HCT-15 colon) | growth (UACC-257 melanoma) [%]
Clc1ccc2c(NCCCNc3nccc(Nc4ccc(Br)cc4)n3)ccnc2c1 | 46.8% | 90.1% | -19.9% (active) | 1.45% (active) | -45.9% (active) | -83.2% (active) | -71.7% (active) | -98.9% (active) | -84.3% (active) | 9.83% (active) | -68.8% (active) | -83.8% (active) | -90% (active) | -92.7% (active) | -84.3% (active) | -84.9% (active) | -93.1% (active) | -83.6% (active) | -65.8% (active) | –
CC12O[C@H](C[C@@H](OC(=O)c3ccccc3)[C@H]1O)n1c3ccccc3c3c4c(c5c6ccccc6n2c5c31)C(=O)NC4=O | 56.9% | 32.3% | 83.1% | 33.4% | 79.6% | 66.7% | 50.9% | 78.7% | 46.8% | 58.2% | 71% | 46.4% | 53.3% | 15.6% | 61.4% | 45.8% | 86.6% | 44.4% | 77.7% | –
Cc1cccc(C)c1NC(=O)c1sc2nc3c(cc2c1N)C(=O)CCC3 | 65.6% | 83% | 46.4% | 112% | 25.4% | 61.7% | 35.6% | 92.2% | 15.2% | 93.2% | 64% | 74.7% | 79% | 94.4% | 103% | 49.9% | 101% | 87.3% | 60.3% | 73.7
O=C1Nc2ccccc2C1=NC1CCCCC1 | 95.2% | 92% | 90.3% | 88.3% | 105% | 70.4% | 103% | 93.6% | 96.5% | 110% | 100% | 90.9% | 103% | 107% | 96% | 98.3% | 99.7% | 106% | 105% | 100
Nc1c(C(=O)Nc2cccc3ccccc23)sc2nc3c(cc12)C(=O)CCC3 | 18% | 54.1% | 37.6% | 26.1% | 5.05% (active) | -8.85% (active) | 23.4% | 46.1% | -20.7% (active) | -9.63% (active) | 10.3% | 59.9% | 8.28% (active) | -5.71% (active) | 36.1% | -1.44% (active) | -13.1% (active) | 12.6% | 18.9% | 45
CS(=O)(=O)Nc1ccc(Nc2c3ccccc3nc3cc([N+](=O)[O-])ccc23)cc1 | 1.7% (active) | 0.761% (active) | 62.6% | 19.2% | 0.406% (active) | -51.5% (active) | 16.5% | 6.96% (active) | 17.1% | 8.04% (active) | 7.9% (active) | 22.6% | 50.9% | 34.5% | 11.6% | 4.34% (active) | 24.4% | 4.52% (active) | 6.81% (active) | 44.6
Cc1cc(N(CCCNc2ccnc3cc(Cl)ccc23)Cc2ccc3c(c2)OCO3)nc(N2CCOCC2)n1 | 50.9% | 67.2% | 37.5% | 10.1% | 20.2% | 8.51% (active) | 28.7% | -20.4% (active) | -54% (active) | 38% | -6.17% (active) | -71.4% (active) | 14.4% | -48% (active) | 36.6% | -9.78% (active) | -72.9% (active) | -71.1% (active) | 4.7% (active) | –
COc1ccc2nc3cc(Cl)ccc3c(NCCNCC(C)O)c2c1 (centres undefined) | 42.8% | 67.9% | 25.8% | 19% | 0.055% (active) | -56.5% (active) | -3.68% (active) | 35.5% | 8.35% (active) | 28.8% | 2.47% (active) | 44.4% | 34.3% | – | 36% | 35.1% | 26.2% | 43.3% | – | 30.2
N=c1nc(N)ncn1-c1ccccc1 | 93.1% | 89.9% | 108% | 92.9% | 106% | 83.1% | 92.4% | 98% | 101% | 112% | 93.5% | 110% | 96.1% | – | 108% | 97.8% | 96.4% | 106% | – | 97.1
CCCN(CCC)CCC(O)c1cc2c(c3ccccc13)CCCC2 (centres undefined) | 79.8% | 81.1% | 99.1% | 79.4% | 98.9% | 74.2% | 92.3% | 84.3% | 77% | 106% | 82.5% | 95% | 79.1% | – | 83.3% | 85.4% | 85.4% | 91.9% | 81.4% | 95.8
CN(C)CC(O)c1ccc2cc(Br)c3ccccc3c2c1 (centres undefined) | 80.1% | 78.7% | 72.7% | 62.1% | 37% | 65.6% | 57.1% | 54% | -67.8% (active) | 70.7% | 24.7% | 97.1% | 16.8% | – | 58.5% | 75.6% | 65.9% | 47.2% | 53.7% | 99.2
CN1CCC2(CC1)NC(=O)c1c(c3ccc(Cl)c(Cl)c3n1C)C2C#N (centres undefined) | 76.6% | 53.8% | 85.6% | 58% | 49% | 76.3% | 63.7% | 68.7% | 58% | 92.4% | 80.1% | 98.3% | 55% | – | 67.4% | 94.9% | 76% | 23.8% | 82.6% | 65.2
CCN(CCCCCCN1CC(=O)N(CCCCCCN(CC)Cc2ccccc2OC)CC1=O)Cc1ccccc1OC | 60.4% | 107% | 96.5% | 79.7% | 75.1% | 76% | 85.8% | 74.2% | 54.6% | 76.7% | 4.44% (active) | 109% | 93.4% | – | 90.6% | 72.2% | 92.8% | 82.5% | 83.5% | 108

From PubChem BioAssay (NCI)
